The record followed here is PubChem BioAssay (Tox21).

Experiment [1] is described as follows: qHTS assay to test for compound auto fluorescence at 535 nm (green) in HEK293 cells (AID 720680). Conditions: green autofluorescence 485/535 nm; series mostly up to 91.3 µM. (qHTS replaces the single test concentration by a dilution series.)
Experiment [2] is described as follows: qHTS assay to test for compound auto fluorescence at 460 nm (blue) in HEK293 cell free culture (AID 720681). Conditions: cell-free medium, autofluorescence 405/460 nm (blue); series mostly up to 91.3 µM. The essentials: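 Blue fluorescence (Ex 405/Em 460 nm, triamterene-equivalent) was read immediately after pin transfer of compound or DMSO into medium (DMEM, 10% FBS) without cells.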

Experiment [3] in a line: qHTS assay to test for compound auto fluorescence at 535 nm (green) in HEK293 cell free culture (AID 720682). Conditions: cell-free medium, green autofluorescence 485/535 nm, hits give high values; series mostly up to 91.3 µM. Put shortly:
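Each library compound, or DMSO control, is added by pintool to medium alone, comprising DMEM and 10% FBS. Emission at 535 nm following 485 nm excitation is quantified against fluorescein.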

Experiment [4] is described as follows: qHTS assay to test for compound auto fluorescence at 590 nm (red) in HEK293 cell free culture (AID 720683). The following applies: cell-free medium autofluorescence, Ex540/Em590 red; series mostly up to 91.3 µM. The essentials: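 Red-channel autofluorescence of compounds in culture medium (DMEM, 10% FBS), no cells, measured at 540/590 nm. Rose Bengal sodium is the reference fluorophore for equivalence.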

The nature of experiment [5]: qHTS assay to test for compound auto fluorescence at 590 nm (red) in HepG2 cell free culture (AID 720684). Conditions: cell-free medium autofluorescence, red 540/590 nm; series mostly up to 91.3 µM. The essentials: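 Steps: dispense MEM/10% FBS medium, no cells; pin compound or DMSO vehicle; read red channel, Ex/Em 540/590 nm. Output given as Rose Bengal sodium equivalents.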

Experiment [6] in a line: qHTS assay to test for compound auto fluorescence at 460 nm (blue) in HepG2 cell free culture (AID 720685). The following applies: Cell-free culture medium, blue autofluorescence 405/460 nm; series mostly up to 91.3 µM. The essentials: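 Compound (23 nL) or DMSO pinned into cell-free MEM with 10% FBS; blue fluorescence read at 405/460 nm excitation/emission, expressed as auto-fluorescence equivalency to triamterene.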

Experiment [7] in a line: qHTS assay to test for compound auto fluorescence at 535 nm (green) in HepG2 cell free culture (AID 720686). Conditions: Cell-free medium, green autofluorescence 485/535 nm; series mostly up to 91.3 µM.
In experiment [8] the target is Glucocorticoid receptor (Homo sapiens) (UniProt P04150). Description: qHTS assay to identify small molecule agonists of the glucocorticoid receptor (GR) signaling pathway (AID 720691; active = well fitted activation curve with a large enough effect in the signal ratio in the repeat runs, not every such curve was filed as active; the % refers to the signal ratio; note: potency is the fitted concentration of half-maximal effect). The following applies: GR-bla HeLa, beta-lactamase reporter ratio, 18 h; activation: at 62.4 µM (top of the series). The essentials: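 Fluorescence intensity from LiveBLAzer B/G FRET substrate (2 h, room temperature) reports beta-lactamase expression driven by the glucocorticoid response element in GR-bla HeLa cells after 18 h compound exposure at 37 C.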
Sequence of Glucocorticoid receptor (Homo sapiens) (P04150 whole entry, looked up): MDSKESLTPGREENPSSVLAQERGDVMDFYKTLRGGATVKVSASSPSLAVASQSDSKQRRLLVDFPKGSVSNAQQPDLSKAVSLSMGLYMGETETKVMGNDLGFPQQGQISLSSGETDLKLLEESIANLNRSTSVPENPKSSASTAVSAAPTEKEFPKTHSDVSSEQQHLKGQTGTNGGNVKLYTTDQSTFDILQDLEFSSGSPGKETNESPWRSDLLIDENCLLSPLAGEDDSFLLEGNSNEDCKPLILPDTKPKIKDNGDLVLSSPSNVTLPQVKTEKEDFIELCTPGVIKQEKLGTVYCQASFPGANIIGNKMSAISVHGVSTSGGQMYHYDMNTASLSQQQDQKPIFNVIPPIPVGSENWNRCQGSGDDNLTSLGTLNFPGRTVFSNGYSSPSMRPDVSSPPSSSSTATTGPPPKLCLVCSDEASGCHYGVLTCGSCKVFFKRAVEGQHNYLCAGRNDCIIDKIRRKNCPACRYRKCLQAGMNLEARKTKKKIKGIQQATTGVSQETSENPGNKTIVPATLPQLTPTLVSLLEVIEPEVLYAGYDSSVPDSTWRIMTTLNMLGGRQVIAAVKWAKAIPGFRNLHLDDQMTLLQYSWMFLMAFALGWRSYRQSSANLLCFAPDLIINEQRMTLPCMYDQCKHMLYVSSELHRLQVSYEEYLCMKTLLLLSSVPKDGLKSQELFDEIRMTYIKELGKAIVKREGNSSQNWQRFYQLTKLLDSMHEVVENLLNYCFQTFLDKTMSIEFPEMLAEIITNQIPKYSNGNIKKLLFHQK

Experiment [9] shares this target. Description: qHTS assay to identify small molecule antagonists of the glucocorticoid receptor (GR) signaling pathway (AID 720692; active = well fitted inhibition curve with a large enough effect in the signal ratio in the repeat runs, not every such curve was filed as active; the % refers to the signal ratio; note: potency is the fitted concentration of half-maximal effect). Conditions: GR-bla HeLa, beta-lactamase FRET ratio, dexamethasone-stimulated, 18 h; series mostly up to 58.5 µM. The essentials: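 HeLa GR-bla cells; cmpd + dex 5 nM final, 18 h 37 C; LiveBLAzer B/G FRET substrate 2 h RT; fluorescence intensity read. Antagonist mode, qHTS.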

A short description of experiment [10]: qHTS assay to test for compound auto fluorescence at 460 nm (blue) in HepG2 cells (AID 720687). The following applies: autofluorescence 405/460 nm, 1 h; series mostly up to 91.3 µM. The essentials: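 Blue-channel autofluorescence (Ex/Em 405/460 nm, triamterene-equivalent) was measured after 1 hr compound exposure at 37 C, 5% CO2. Cells were HepG2, plated overnight at 37 C in MEM plus 10% FBS.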

The structures appear in SMILES notation. Values without a mark were called inactive. Inconclusive results are not listed. Activity calls are given as the source filed them. Unless noted, calls come from the whole dose curve; as a rule, active = well fitted curve in the direction sought with a large enough effect in the repeat runs; inconclusive = weak or mixed curves; inactive = flat fitted curve, though single readings scatter.
% is set by controls: 0 for no effect and ±100 for the full control effect.

Turning to `Nc1c(Cl)cc(Cl)cc1Cl`, the call in experiment [1] and in experiment [3] was inactive. Besides, the Potency result in experiment [2], in experiment [4], in experiment [5], in experiment [6], in experiment [7] and in [8] was “inactive” in each case. Moreover, the Potency result in experiment [9] was “inactive”.
`Clc1ccc2nsnc2c1NC1=NCCN1`: the compound was called inactive in experiment [1] and in experiment [3]. Also, the Potency result in experiment [2], in experiment [4], in experiment [5], in experiment [6], in experiment [7] and in experiment [10] was “inactive” throughout. In addition, the Potency result in [9] is “inactive”.
With `O=C(c1ccc(O)cc1O)c1ccc(O)cc1O`, the compound was classed as inactive in experiment [1] and in experiment [3]. Also, the Potency result in experiment [2], in [4], in [5], in experiment [6], in experiment [7] and in experiment [10] was “inactive” in each case. In addition, the Potency entry in [8] was “inactive”. The Potency in [9] is 24.6 µM (active).
For the compound `CCCCC(CC)COP(=O)(O)OCC(CC)CCCC` (centres undefined), the compound was classed as inactive in experiment [1] and in experiment [3]. In addition, the Potency entry in experiment [2], in experiment [4], in experiment [5], in [6], in experiment [7] and in [10] was “inactive” in each case. Moreover, the Potency in experiment [9] is 49.1 µM (active).
As for `CC(C)CCCCCCCCCCCCCCC(=O)O`, the compound was called inactive in [1] and in experiment [3]. Further, the Potency result in experiment [2], in experiment [4], in [5], in experiment [6], in experiment [7] and in experiment [10] was “inactive” each time. The Potency entry in experiment [8] and in [9] was “inactive” throughout.
As to `CC(=O)SC[C@@H](Cc1ccccc1)C(=O)NCC(=O)OCc1ccccc1`, in experiment [1], the fluorescence, % of fluorescein is -0.0812% [at 18.6 µM]. The fluorescence, % of fluorescent control was 0.0019% [at 18.6 µM] in [2], 0.587% [at 18.6 µM] in [4], -0.074% [at 18.6 µM] in [6] and 0.351% [at 18.6 µM] in experiment [10]. Also, in [3], the activity change is -0.0233% [at 18.6 µM]. For the same compound, the fluorescence, % of Rose Bengal in experiment [5] is -0.444% [at 18.6 µM]. The fluorescence, % of fluorescein control in experiment [7] was -0.0189% [at 18.6 µM]. The Potency result in experiment [8] and in [9] was “inactive” in each case.
As for `S=c1[nH]c2ccccc2s1`, the compound was called inactive in experiment [1] and in experiment [3]. In addition, the Potency result in experiment [2], in experiment [4], in experiment [5], in experiment [6], in experiment [7] and in [10] was “inactive” throughout. Besides, the Potency result in experiment [8] and in experiment [9] was “inactive” throughout.
Regarding `CCc1cc(Cc2cc(CC)cc(C(C)(C)C)c2O)c(O)c(C(C)(C)C)c1`, the outcome in experiment [1] and in experiment [3] was inactive. The Potency result in [2], in [4], in experiment [5], in experiment [6] and in [10] was “inactive” in each case.
For `Cc1onc(-c2c(Cl)cccc2Cl)c1C(=O)N[C@@H]1C(=O)N2[C@@H]1SC(C)(C)[C@@H]2C(=O)O`, the call in [1] and in experiment [3] was inactive. Besides, the Potency entry in experiment [2], in experiment [4], in experiment [5], in experiment [6], in experiment [7] and in experiment [8] was “inactive” each time.
As to `O=c1c(-c2ccccc2)c1-c1ccccc1`, the compound was called inactive in experiment [1] and in experiment [3]. The Potency entry in experiment [2], in experiment [4], in experiment [5], in experiment [6], in experiment [7] and in [10] was “inactive” throughout. The Potency in experiment [9] is 23.9 µM (active).
For the compound `CC1=NC(C)OC1C` (centres undefined), the outcome in [1] and in experiment [3] was inactive. Besides, the Potency result in experiment [2], in experiment [4], in experiment [5], in [6], in experiment [7] and in experiment [10] was “inactive” in each case. In addition, the Potency entry in [8] was “inactive”. Moreover, the Potency in experiment [9] was 34.7 µM (active).
On to `NNc1nc(-c2ccc(N)cc2)cs1`, for which the compound was classed as inactive in experiment [1] and in experiment [3]. Also, the Potency entry in experiment [2], in [4], in experiment [5], in experiment [6] and in [10] was “inactive” throughout.
`Nc1ccc2cc(S(=O)(=O)O)cc(O)c2c1N=Nc1ccccc1C(F)(F)F`: the call in experiment [1] and in [3] was inactive. The Potency result in [2], in experiment [4], in experiment [5], in [6], in experiment [7] and in experiment [8] was “inactive” throughout. Also, the Potency entry in experiment [9] is “inactive”.
As to `CC(C)(C)c1ccc(C(=O)O)cc1`, the compound was classed as inactive in experiment [1] and in experiment [3]. Also, the Potency result in experiment [2], in [4], in experiment [5], in experiment [6], in experiment [7] and in experiment [10] was “inactive” in each case. For the same compound, the Potency result in [8] and in experiment [9] was “inactive” throughout.
Regarding `O=C1Cc2cc(CCN3CCN(c4nsc5ccccc45)CC3)c(Cl)cc2N1`, the compound was called inactive in experiment [1] and in [3]. For the same compound, the Potency entry in [2], in [4], in [5], in experiment [7], in [10] and in experiment [9] was “inactive” throughout. For the same compound, in experiment [8], the Potency is 21.3 µM (active).
Consider `CCCCCCCCCCCCCCCC[N+](C)(C)CCN(Cc1ccc(OC)cc1)c1ncccn1`, for which the fluorescence, % of fluorescein in experiment [1] is -0.0029% [at 18.6 µM]. Moreover, the figures for the fluorescence, % of fluorescent control in experiment [2] and in [4] were -0.0676% [at 18.6 µM] and -0.016% [at 18.6 µM], respectively. Besides, the activity change in experiment [3] is -0.0015% [at 18.6 µM]. Further, in experiment [5], the fluorescence, % of Rose Bengal is 0.665% [at 18.6 µM]. Further, the fluorescence, % of fluorescein control in experiment [7] was -0.0114% [at 18.6 µM]. In addition, the Potency entry in [8] and in experiment [9] was “inactive” throughout.
